USP30 inh: blocks human USP30 ubiquitin-rhodamine cleavage. Q70CQ3. purified USP30, Ub-rhodamine cleavage fluorescence. inhibition, % at 25 µM. 47,000 compounds, 5.3% hits. AID 1645860
Target sequence (Q70CQ3 whole entry, looked up): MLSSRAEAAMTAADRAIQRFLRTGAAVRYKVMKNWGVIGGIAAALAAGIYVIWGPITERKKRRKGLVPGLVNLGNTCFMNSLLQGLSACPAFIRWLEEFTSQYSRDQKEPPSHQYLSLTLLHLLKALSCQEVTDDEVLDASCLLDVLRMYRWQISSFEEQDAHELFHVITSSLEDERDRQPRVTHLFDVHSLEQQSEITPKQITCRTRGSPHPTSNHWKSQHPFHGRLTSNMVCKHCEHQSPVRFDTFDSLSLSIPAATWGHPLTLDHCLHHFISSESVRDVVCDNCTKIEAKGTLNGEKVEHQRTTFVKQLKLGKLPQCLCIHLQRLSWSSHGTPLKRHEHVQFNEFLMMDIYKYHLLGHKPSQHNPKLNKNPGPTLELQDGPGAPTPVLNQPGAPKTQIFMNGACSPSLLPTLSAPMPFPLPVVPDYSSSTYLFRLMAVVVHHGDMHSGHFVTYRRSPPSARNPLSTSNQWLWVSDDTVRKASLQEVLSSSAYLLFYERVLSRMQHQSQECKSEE
USP17 inh: inhibitors of human USP17 deubiquitinase; A8MUK1; purified USP17, Ub-rhodamine cleavage fluorescence, 3 h; inhibition, % at 50 µM; 47,000 compounds, 6.5% hits; AID 1645855
USP28 block: human USP28 deubiquitinase inhibition | 47,000 compounds, 3% hits | inhibition, % at 25 µM | purified USP28, Ub-rhodamine cleavage fluorescence, 30 min | AID 1645857 | Q96RU2
Hits are given with their value; i = inactive; nt = not tested or not shown. Most compounds without a hit are left out; they make up all but 11% or so of the library. Rule as the data show it: active = inhibition above about 30%; inactive = the rest.

SMILES	USP30 inh	USP17 inh	USP28 block
O=C(N1CCCCC1)C1(Cc2ccccc2-c2cccnc2)CCOCC1	i	i	i
Cc1cccc(Cn2cc(C(=O)O)c3ccccc3c2=O)c1	i	i	i
Cc1cccc(NC(=O)NCCN2CCc3ccccc3C2)c1	i	i	i
CC(C)/C=c1/c(=O)[nH]/c(=C\c2ccccc2)c(=O)n1C	i	i	i
Cc1noc(C)c1CCC(=O)N1CCCC(c2ccc3cn[nH]c3n2)C1 (stereo unspecified)	i	i	i
COc1ccccc1NC(=O)c1cccc(S(=O)(=O)NCc2ccccc2)c1	i	i	i
CS(=O)(=O)N1CCCC(c2cncc(N3CC4(CCCCC4)OC3=O)n2)C1 (stereo unspecified)	i	i	i
COc1cc(C)c(NC(=O)c2cc(-c3ccccc3)c(N3CCOCC3)s2)cc1OC	i	59.0	i
FC(F)(F)c1cnc(-n2nccc2-c2ccc(Sc3ccccc3)cc2)c(Cl)c1	i	i	i
Cn1ccc2c(C(=O)N3CCN(Cc4ccccc4)CC3)cccc21	i	i	i
CCc1ccc(-n2nnc(C(=O)Nc3ccc(F)cc3)c2C)cc1	32	i	i
CCN1CCN(S(=O)(=O)c2ccc3c(c2)C(C)(C)CN3C(C)=O)CC1	i	i	i
O=C(Nc1cc(F)c2nc(N3CCOCC3)ccc2c1)C1CCC1	i	42	i
Cc1ccc(-c2cc(C#N)c(=O)n(Cc3ccccc3)c2)cc1	i	i	i
COCc1ccc(C(=O)N2CCC[C@H]2[C@H](O)c2nccs2)o1	i	i	i
CCCCCNC(=O)c1sccc1N(C)S(=O)(=O)c1ccccc1	nt	i	nt
O=C(CC1C(=O)Nc2nc(-c3ccccc3)nn21)Nc1ccc2c(c1)OCCO2 (stereo unspecified)	i	i	i
COc1ccc(-c2cc(C3CC3)nc(SCC(=O)O)c2C#N)cc1	i	i	i
CN1C(=O)CO[C@H](c2ccc(NC(=O)c3ccccc3)cc2)[C@H]1CO	i	i	i
CCOc1ccc2cc3c(nc2c1)OC(=O)N(Cc1ccc(OC)cc1)C3	38	i	i
COc1ccc(C2CC(c3ccc(OC)cc3)n3ncnc3N2C(=O)C2CC2)cc1 (stereo unspecified)	37.5	i	i
CC(C)(C)NC(=O)CN1C(=O)COc2cc(S(=O)(=O)N3CCCC3)ccc21	i	i	i
O=C1CC(C(=O)Nc2ccccc2)n2nc(-c3ccccc3)cc2N1 (stereo unspecified)	34	i	i
COc1cc(CC(=O)Nc2cc(S(=O)(=O)N3CCCCC3)ccc2Cl)cc(OC)c1OC	i	i	i
COc1ccc(Cl)cc1NC(=O)Cn1c(=O)n(CCC(=O)NC2CCCC2)c(=O)c2ccccc21	i	i	i
SMILES	USP30 inh	USP17 inh	USP28 block
C[C@H]1CN(C(=O)Nc2ccc(F)cc2)C[C@@H]1c1nc(-c2cccnc2)no1	i	i	i
NS(=O)(=O)c1ccc(CNC(=O)CCc2ccc(-c3ccccc3)o2)cc1	i	i	i
Cc1sc2nc(-c3cccnc3)nc(N(C)CC(=O)Nc3cccc(F)c3)c2c1C	i	i	i
Cc1ccc(C)c(Nc2nc3c(S(=O)(=O)c4ccccc4)nnn3c3ccccc23)c1	i	i	i
COc1ccc(C(=O)NC2CCN(Cc3c(C)noc3C)CC2)cc1	i	i	i
CCn1c(SCCOc2ccccc2)nnc1-c1ccc2c(c1)OCCO2	i	i	31
O=C(Nc1cnc(N2CCCCCC2)nc1)c1ccc(F)cc1	i	i	i
Cc1oc2ncn(C)c(=O)c2c1C(=O)N(C(C)C)C1CCCCC1	i	i	i
COC(=O)c1cc2cc(NS(=O)(=O)c3ccc(Cl)cc3)ccc2s1	i	i	i
Cn1c(SCc2c(F)cccc2Cl)nnc1-c1ccc2c(c1)OCCCO2	33	i	i
O=C(CC1Oc2ccccc2NC1=O)Nc1ccccc1Br (stereo unspecified)	i	59	i
Cc1ccccc1C(=O)Nc1ccc(NC(=O)CN2CCOCC2)cc1	i	i	i
Cc1nc(-c2ccc(NC(=O)N3CCC(Cc4ccccc4)CC3)cc2)no1	i	i	39
CC1(C)CCCC2=C1CC(C)(C)C(N(C(=O)/C=C/C(=O)O)c1ccccc1)C2 (stereo unspecified)	75	77	49
Cc1nc(-c2ccccc2)sc1C(=O)/C=C/c1c(F)cccc1Cl	i	i	i
Cc1ccc(C(C)C)c(OCc2nc3ccccc3n2CC(C)C)c1	i	i	i
COc1cccc2c1C(=O)c1ccc3c(c1C2=O)C(=O)CC(C)(O)C3 (stereo unspecified)	i	62.2	i
COc1cccc(NS(=O)(=O)c2ccc(Oc3ccccc3OC)cc2)c1	37	36	34
Cc1ccc(OCC(=O)Nc2cc(NC(=O)c3ccco3)ccc2C)cc1C	66.1	60.0	45.2
O=c1c2ccccc2ncn1C1CCN(S(=O)(=O)c2ccccc2F)CC1	i	51	i
O=C(NCc1ccco1)C(=O)Nc1ccc(F)c(Cl)c1	i	35	i
COc1ccccc1C(=O)Nc1cc(-c2ccc(F)c(F)c2)no1	44	33	i
O=c1ccn(-c2ccccc2)nc1-c1nc(-c2ccc(Br)cc2)no1	i	37	i
O=C(CN1CCC2(CC1)N=C(c1ccc(F)cc1)C(=O)N2)Nc1ccc(F)c(F)c1	44	i	i
Cc1cc(C(F)F)n2nc(C(=O)N3CCC(c4onc5c4CC(C)CC5)CC3)nc2n1 (stereo unspecified)	i	i	i
SMILES	USP30 inh	USP17 inh	USP28 block
CC1(O)C[C@@H](C(N)=O)N=C1c1ncccc1O (stereo partly specified)	i	i	i
COc1ccc(NC(=O)CSc2nnc(-c3ccc(F)cc3)c3ccccc23)c(OC)c1	i	i	39
COc1cccc(NS(=O)(=O)c2ccc3c(c2)N(C)CCO3)c1	i	i	i
Cc1cccc(C(=O)N2CCc3cc(-c4nc(NC(=O)CN5CCCCCC5)sc4C)ccc32)c1	i	i	i
CC1CCCN(C(=O)CCC2CCCN(c3cc(NC4CC4)ncn3)C2)C1 (stereo unspecified)	i	i	i
Cc1cc(NS(=O)(=O)c2ccc(NC(=O)COc3ccc(Cl)cc3)cc2)no1	i	i	i
COc1ccc(C2(c3nnc(COc4cccc(C)c4)o3)CCOCC2)cc1	i	i	i
O=c1[nH]c(C2CCN(S(=O)(=O)c3ccc(S(=O)(=O)N4CCOCC4)cc3)CC2)nc2c1nnn2Cc1cccc(Cl)c1	i	i	i
CCC(C(=O)C(C)C(O)C(C)CCc1ccc(C)c(O)c1C(=O)O)C1OC(CC)(C2CCC(O)(CC)C(C)O2)CC1C (stereo unspecified)	55.3	62.8	40.9
CCCCn1c(=O)[nH]c2c(C(=O)N3CCc4ccccc4C3)snc2c1=O	i	i	i
CCc1ccc(C(=O)Nc2nnc3ccccn23)cc1	i	i	i
N#Cc1c(Nc2ccc([N+](=O)[O-])cc2)s[nH]c1=O	i	i	i
O=C(c1ccc(N2CCSc3ncccc32)s1)N1CCCCCC1	i	i	i
Cc1ccc(NC(=O)N2CC(c3nc(-c4cccnc4)no3)C2)cc1C	i	i	i
CCc1ccc(-c2cc3c(=O)n(Cc4nc(-c5ccccn5)no4)ccn3n2)cc1	i	31	i

Bioassay records (PubChem BioAssay)
